The list is not random: actives were taken first. Their share in the collection is about 19%.
TDP1 cell CPT: growth inhibition of DT40 Tdp1-/-;hTDP1 cells with camptothecin (screen for TDP1 inhibitors); chicken DT40 Tdp1-/-;hTDP1 cells + 20 nM CPT, ATP luminescence, 48 h; Potency, µM (titrated, usually from 46.2 µM), for the others: at the highest dose activity change, negative = growth inhibition, actives largely listed as inhibitors; actives 12% (n = 420,000); AID 686979; also: potency is read from the fitted curve at half-maximal effect; nearly all actives have a fitted effect of over 55% in size
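Chicken DT40 Tdp1-/- cells complemented with human TDP1, 400 cells/well, exposed to compounds plus 20 nM camptothecin for at least 48 h at 37 C; viability read as ATP content by CellTiter-Glo luminescence.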
ELG1 repair inh: inhibitors of ELG1-dependent DNA repair in HEK293T cells; HEK293T ELG1-luciferase reporter, luminescence, 16 h; DNA damage induced by 5-fluorouridine; Potency, µM (doses to about 46.1 µM), for inactives: top-dose activity change, negative = inhibition, usual class: inhibitors; actives 2.3% (n = 330,000); also: potency is read from the fitted curve at half-maximal effect; nearly all actives have a fitted effect of over 55% in size
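Quantitative HTS, concentration-response format. 2,000 cells/well co-treated with 5-fluorouridine and compound, 16 hr in 5% CO2 at 37 °C; ONE-Glo luminescence read after 30 min.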
HT1080 IDH1KD tx: toxicity to HT-1080 IDH1 knockdown cells (counter line); actives 2% (n = 360,000); Potency, µM (series often up to 46.1 µM), inactives show at the top dose activity, negative = toxicity, usual class: cytotoxic; HT-1080 IDH1 knockdown viability, ATP luminescence, 48 h;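 also: potency is read from the fitted curve at half-maximal effect; 0% = DMSO wells and -100% = cell-free medium wells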
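Assay cells: HT-1080 with IDH1 knockdown, 750 per well, RPMI/5% FBS. Exposure: 48 h at 37 °C following 2 h pre-incubation. Read: CellTiter-Glo luminescence; fitted concentration-response, curve class assigned.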
IL-1B inflam inh: inhibitors of inflammasome signaling (IL-1 beta secretion); THP-1 LPS/ATP IL-1B secretion, AlphaLISA, 16 h; stronger effect = lower value; activity change, % at 57.5 µM; actives 4.7% (n = 360,000); in the data active = activity change below about -50%; inconclusive = mostly about -30% to -49%
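Secreted IL-1B measured by AlphaLISA bead assay after 16 h compound exposure of THP-1 cells; compounds (final up to 57.5 uM) added 1 h before LPS (250 ng/mL) and ATP (1.25 mM) stimulation; lower signal means less secretion.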
HT1080NT lethal: kills 2HG-producing HT-1080-NT fibrosarcoma cells; HT-1080-NT fibrosarcoma viability, CellTiter-Glo ATP luminescence, 48 h; AID 686970; actives 1.6% (n = 360,000); Potency, µM (top dose mostly 46.1 µM), without a hit: top-dose activity, negative = less viability, hits mostly cytotoxic;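 also: NT is the 2HG producing partner of a matched IDH1 knockdown line; potency is read from the fitted curve at half-maximal effect; 0% = DMSO-treated cells and -100% = media-only wells without cells; nearly all actives have a fitted effect of over 55% in size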
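Luminescent CellTiter-Glo readout after 48 hours of compound exposure at 37 degrees C defined viability of HT-1080-NT cells. Activity was normalized to DMSO wells and cell-free media wells; concentration-response curves were fitted and assigned curve classes.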
TDP1 cell noCPT: qHTS for Inhibitors of human tyrosyl-DNA phosphodiesterase 1 (TDP1): qHTS in cells in absence of CPT | AID 686978, 2013 | DT40 Tdp1-/- hTDP1 cells, no CPT, ATP luminescence, 48 h | actives 15% (n = 420,000) | Potency, µM (top dose mostly 46.2 µM), for the others: at the highest dose activity change, negative = growth inhibition, most hits filed as inhibitors; also: potency is read from the fitted curve at half-maximal effect; nearly all actives have a fitted effect of over 55% in size
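Chicken DT40 Tdp1-/- cells stably complemented with human TDP1 were seeded at 400 cells/well with DMSO in place of 20 nM camptothecin. After compound pinning, cells grew at least 48 hr at 37 °C; viability read by CellTiter-Glo luminescence.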
Active calls of the source: *; u = inconclusive; x = not tested or not shown; [ ] = dose if it differs, or a comment. Unless noted, calls follow the shape of the dose curve; as a rule, active = well fitted curve in the direction sought with a large enough effect; inconclusive = small, poorly fitted or top-dose-only effect, or another doubt; inactive = no such curve, though single readings can be large; an effect the other way counts as inactive or inconclusive. Unless noted, % is scaled to controls: 0 for no effect and ±100 for the full control effect.

SMILES	TDP1 cell CPT	ELG1 repair inh	HT1080 IDH1KD tx	IL-1B inflam inh	HT1080NT lethal	TDP1 cell noCPT
Cc1ccc(Cn2c(SCC(=O)NCc3ccco3)nc3ccsc3c2=O)cc1	u	6.6%	-14.6%	-10.9	-2.7%	-15.9%
O=S(=O)(O)NC1CCCCC1	0.6%	x	x	x	x	-5.5%
CCOc1ccc(CCNC(=O)C2CCN(Cc3nc(-c4ccccc4C)oc3C)CC2)cc1OCC	-29.0%	x	x	x	x	-13.2%
Cc1cc(C(=O)N2CCN(c3ccc(F)cc3)CC2)c2c(C)nn(-c3cccc(Cl)c3C)c2n1	20.6µM*	x	x	x	x	14.6µM*
CCCN(C(=O)c1sc2nc3n(c(=O)c2c1C)CCCC3)c1ccccc1C	18.4µM*	x	x	x	x	u
O=C(NCc1ccc2c(c1)CCN2C(=O)c1ccc(F)cc1)c1ccc(Br)o1	5.17µM*	x	x	x	x	4.11µM*
O=C1NC[C@H](CCCCN2CCN(CCC3CCCCC3)C(=O)C2=O)N(CCC2CCCCC2)C1=O	2.9%	x	0.8%	0.0	5.4%	0.0%
CC1=Nc2cccc3cccc(c23)N1	u	-7.4%	-12.0%	-11.2	-11.8%	23.1µM*
CCc1nn2c(=O)cc(COC(=O)c3ccccc3NC(=O)COc3ccccc3C)nc2s1	4.11µM*	x	x	x	x	5.17µM*
COc1ccc2c(c1)nc(SCC(O)c1ccccc1)n2C (stereo not given)	-7.1%	8.0%	0.3%	1.3	-3.9%	-23.0%
O=C(NCCOc1ccccc1)c1ccccc1[N+](=O)[O-]	-3.6%	20.8%	2.5%	11.8	4.8%	-3.2%
CC(NC(=S)Nc1ccc(OC(F)F)c(Cl)c1)C(C)(C)C (stereo not given)	u	u	u	-96.4*	u	u
Cc1ccc(S(=O)(=O)NCCC(=O)N2CCN(c3cccc(Cl)c3)CC2)cc1C	14.6µM*	u	-1.0%	-1.2	-2.6%	u
CCn1c(COc2cccc(C)c2C)nnc1SCC(=O)N1CCN(c2ccc(OC)cc2)CC1	20.6µM*	10.3µM*	-19.1%	14.4	-8.3%	20.6µM*
CSc1sc(C(=O)NN)c2c1C1(CCC2)SCCS1	-10.9%	-0.5%	-8.9%	15.9	-0.8%	-17.6%
CCn1nc(C)c(NC(=O)/C=C/c2cnn(C)c2C)c1C	-0.5%	7.6%	-3.5%	-1.1	4.2%	7.0%
Cc1ccc(OCC(O)CN2CCN(CC(O)COc3ccc(C)cc3)CC2)cc1 (stereo not given)	-28.7%	u	1.3%	0.0	-5.3%	u
CC(=O)N1CCc2c(sc3c2c(=O)n(-c2ccccc2)c(=O)n3CC(=O)c2ccc(F)cc2)C1	-4.4%	x	x	x	x	u
O=S(=O)(c1ccc2ccccc2c1)N1CCN(C(=S)Nc2ccccc2F)CC1	-1.9%	u	-10.3%	-2.7	-4.0%	4.1%
CC(=O)c1cccc(NC(=O)CSc2nnc(C(C)N(C)C)n2-c2ccc(F)cc2)c1 (stereo not given)	u	-0.9%	10.4%	11.5	10.0%	u
O=C(O)C1=NN(c2cc(Cl)c(S(=O)(=O)O)cc2Cl)C(=O)C1	-12.6%	x	10.6%	-5.4	2.1%	-0.1%
CC(C)NC(=O)NC(=O)CN1c2cccc3cccc(c23)S1(=O)=O	4.6%	1.2%	5.5%	29.0	1.9%	-26.7%
O=C(Nc1ccccc1)c1cc(C2CCCN(C(=O)C/C=C/c3ccccc3)C2)on1 (stereo not given)	u	x	-9.6%	-2.9	-26.4%	20.6µM*
CCN1C(=O)[C@H]2[C@@H](c3ccc(-c4ccc(OC)cc4)cc3)N3CCCC[C@@]3(C(=O)OC)[C@H]2C1=O	u	-20.9%	8.8%	u	2.1%	16.4µM*
CCOc1ccccc1NC(=O)CSc1ncnc2c1oc1ccccc12	29.1µM*	7.1%	1.1%	0.0	-1.7%	u
SMILES	TDP1 cell CPT	ELG1 repair inh	HT1080 IDH1KD tx	IL-1B inflam inh	HT1080NT lethal	TDP1 cell noCPT
CN1Cc2c(C(=O)OC(C)(C)C)ncn2-c2ccsc2C1=O	0.2%	x	x	x	x	-4.4%
CCCCN1C(=O)N(CCc2ccc(F)cc2)S(=O)(=O)c2cc(C(F)(F)F)ccc21	-17.1%	14.5%	1.1%	-4.5	10.6%	u
CCOc1ccccc1Nc1nc(-c2cccnc2)cs1	u	-1.6%	-15.4%	-59.3*	-16.1%	u
Cc1nc2ccccc2n1CC(O)COCC1CC=CCC1 (stereo not given)	14.6µM*	-4.7%	-6.6%	u	-1.6%	10.3µM*
COC(=O)c1c(C)[nH]c(C(=O)COc2ccc3ccc(=O)oc3c2)c1C	u	u	9.5%	-0.4	2.7%[9.24 µM]	9.2µM*
COc1cc(NC(=O)c2ccccc2)c(OC)cc1NC(=O)Cc1ccc(C)cc1	-6.5%	-8.5%	18.6%	33.9	13.8%	-23.8%
CC1=NN(c2ccc(C)cc2)C(=O)/C1=C\C=C\c1ccccc1	11.6µM*	u	-15.7%	-180.3*	16.3%	9.2µM*
CN(CCOc1ccccc1)C(=O)c1ccc(Cl)c(S(=O)(=O)N2CCCCC2)c1	u	4.9%	-0.6%	-8.2	-1.6%	u
CC(=O)Nc1c2c(nn1-c1ccccc1)CSC2	3.4%	9.7%	4.0%	3.5	11.0%	0.7%
CCN1C(=O)c2ccccc2Sc2ccc(NC(=O)Nc3cccc([N+](=O)[O-])c3C)cc21	20.6µM*	x	x	x	x	u
CC(C)c1nnc(NC(=O)c2ccc3c(c2)OCO3)s1	3.9%	u	8.1%	-16.8	11.9%	-12.3%
CCOc1ccc(S(=O)(=O)Nc2cccc(C)c2)c2cccnc12	11.6µM*	-5.1%	-11.3%	60.1	-5.3%	18.4µM*
CN(C(=O)c1cccc(NC(=O)Cc2ccc(NC(=O)C3CCCN(C(=O)C4CCC4)C3)cc2)c1)C1CCCCC1 (stereo not given)	23.1µM*	x	-1.2%	21.8	5.9%	u
Cc1ccc(C)c(N2CCN(C(=O)c3cc(S(=O)(=O)N4CCOCC4)ccc3F)CC2)c1	14.6µM*	u	-10.4%	-5.4	-4.0%	13µM*
Cn1c(=O)c2c(SCC(=O)N3CCCC3)nc(CC(C)(C)C)nc2n(C)c1=O	u	4.0%	5.5%	37.2	-0.2%	u
CC(C)CN(C(=O)CN(C)C(=O)c1ccco1)c1c(N)n(CC(C)C)c(=O)[nH]c1=O	3.3%	11.9%	4.5%	5.8	6.7%	0.5%
CC1(C)CC(NC2C3CC4CC(C3)CC2C4)CC(C)(C)N1 (stereo not given)	18.4µM*	18.2%	u	x	-10.4%	14.6µM*

Screens as filed in PubChem BioAssay.
